The structures appear in SMILES notation. Screen size: about 52,000 compounds; about 4,300 (8.3%) were called active. Shown is part of a subset that was picked to be rich in actives. Values without a mark were called inactive. Rule as the data show it: active = survival mostly below about 52% (no sharp cut-off); inactive = mostly above about 56%.

The subject of the assay is DeltatarO mutant. The assay is described as follows: S. aureus survival, RN4220 and DeltatarO strains – OD600, teichoic acid synthesis inhibitors, primary screen (AID 463173). The conditions noted are these: S. aureus RN4220 wild type/DeltatarO growth, OD600, 18 h, stronger effect = lower value, screened at 18.75 µg/mL (by protocol).
Turning to `CN(C)c1ccc(/C=C/C=c2\sc3nc4ccccc4n3c2=O)cc1`, the survival is 102%.
For the compound `Cc1nn(-c2ccccc2)c(Cl)c1C(N)=O`, the survival is 73%.
Regarding `CCN1CCN(Cc2nc3cc(NC(=O)c4ccccc4[N+](=O)[O-])ccc3n2CC)CC1`, the survival was 78%.
Regarding `Cc1ccc(OCCCC(=O)Nc2ccc3c(c2)OCO3)cc1`, the survival is 100%.
As for `Cc1cccc(Cn2cccc2CNS(=O)(=O)c2ccc(Br)cc2)c1`, the survival was 76%.
With `COc1cc(NS(=O)(=O)c2cnc(N)nc2)cc(OC)c1`, the survival was 76%.
For `CCc1ccc(NC(=O)Cn2c(=O)n(-c3ccccc3)c(=O)c3ccc(C(=O)NCc4ccc5c(c4)OCO5)cc32)cc1`, the survival is 112%.
`COc1ccc(OC)c(-n2c(=O)[nH]c3cc(C(=O)NCCc4ccc(OC)c(OC)c4)ccc3c2=O)c1`: the survival was 76%.
With `CC(=O)c1ccc(N2CCN(C(=O)CCn3cnc4onc(-c5ccc(F)cc5)c4c3=O)CC2)cc1`, the survival is -5% (active).
As for `CCOc1ccc(NC(=O)CSc2nnc(-c3ccc(C)cc3)c(-c3ccc(C)cc3)n2)cc1`, the survival is 115%.
With `Cc1cccc(N2CCN(S(=O)(=O)c3ccc4oc(=O)c5ncn(C)c5c4c3)CC2)c1C`, the survival is 77%.
For the compound `COc1ccc(Cn2c(CO)cnc2SCc2ccc(F)cc2)cc1`, the survival was 17% (active).
The value for `CCc1ccc(NC(=O)c2sc3nc(C)cc(C)c3c2NC(=O)c2ccccc2OC)cc1` was 69%.
In the case of `Cc1ccc(Cl)cc1NC(=O)C(C)n1nnc2sc(-c3ccccc3)cc2c1=O` (configuration not stated) it was 59%; in that of `Cc1csc2nc(COC(=O)c3ccccc3NC(=O)c3cccc(Br)c3)cc(=O)n12`, 87%; in that of `CN1CCN(C(c2ccccc2)c2sc3nc(-c4ccco4)nn3c2O)CC1` (configuration not stated), 75%.
Consider `Cc1nc2cc3ccccc3cc2c(=O)[nH]1`, for which the survival is 47% (active).
Turning to `CC(CNC(=O)c1ccc(CSc2nc3ccncc3n2Cc2ccccc2)cc1)c1ccccc1` (configuration not stated), the survival was 78%.
Take `CCOc1ccc(CCNC(=O)CCSCc2cccc(Cl)c2)cc1OCC`: the survival was 81%.
For the compound `CC(=O)c1ccc(NC(=O)CCSc2nc(-c3ccco3)cc(C(F)(F)F)n2)cc1`, the survival was 46%.
On to `CCOC(=O)c1cc(-c2ccccc2)n(-c2cccc(C(=O)Nc3cc(OC)cc(OC)c3)c2)c1C`, for which the survival is 81%.
As for `CCC(=O)N1CCc2cc(Br)cc(S(=O)(=O)CCC(=O)N3CCN(c4cccc(C)c4)C(C)C3)c21` (configuration not stated), the survival was 65%.
Regarding `COc1ccc(-c2cn3c(n2)sc2cc(C(=O)NCCCN4CCCCCC4)ccc23)cc1`, the survival is 64%.
Take `COCCNC(=O)c1nn(-c2ccc(Cl)cc2)nc1CO`: the survival is 91%.
For the compound `COc1cc(NC(=O)c2oc3c(c2C)-c2nn(Cc4cccc(Cl)c4)cc2CC3)cc(OC)c1`, the survival was 78%.
Take `COC(=O)c1c(NC(=O)CCCOc2ccc(C(C)(C)C)cc2)sc2c1CCC(C)C2` (configuration not stated): the survival is 28% (active).
Take `COc1ccccc1NC(=O)N1CC=C(c2c[nH]c3ccccc23)CC1`: the survival was 42% (active).
